Screening results deposited in PubChem BioAssay by National Center for Advancing Translational Sciences (NCATS).
ALDH1A1 block = blocks purified human ALDH1A1 activity. P00352. Purified ALDH1A1, NADH fluorescence, propionaldehyde substrate. Potency, µM (highest dose often 75.3 µM), inactives show at the highest dose activity, negative = inhibition, hits mostly inhibitors. 7.3% of 220,000 active;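 note: potency is the fitted concentration of half-maximal effect; plate controls were no enzyme wells and a reference inhibitor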
HPGD block = inhibitors of human 15-hydroxyprostaglandin dehydrogenase (HPGD); 4.3% of 150,000 active; P15428; Potency, µM, inactives show at the highest dose activity change, negative = inhibition, actives largely listed as inhibitors; purified HPGD, NADH fluorescence kinetic, PGE2 substrate; note: potency is the fitted concentration of half-maximal effect
Target sequence (P15428 whole entry, looked up): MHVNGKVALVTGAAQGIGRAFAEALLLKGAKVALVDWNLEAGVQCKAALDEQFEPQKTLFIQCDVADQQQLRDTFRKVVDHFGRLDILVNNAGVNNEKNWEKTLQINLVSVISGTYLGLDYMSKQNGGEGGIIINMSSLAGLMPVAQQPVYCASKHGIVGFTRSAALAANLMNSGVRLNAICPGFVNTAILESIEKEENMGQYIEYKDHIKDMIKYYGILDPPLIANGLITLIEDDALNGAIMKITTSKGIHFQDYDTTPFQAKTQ
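20 nM HPGD preincubated 15 min at room temperature with compound in 50 mM Tris-HCl pH 8, 0.01% Tween 20. Started with 1 mM NAD+ and 30 uM prostaglandin E2; NADH fluorescence (360/450 nm) read 5 times over 30-s intervals, last minus first.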
PNC inhibitor = blocks assembly of the perinucleolar compartment; activity change (PNC), negative = inhibition, % at 10 µM; PC3M PTB-GFP, PNC prevalence imaging, 16 h; hits give low values; 3.1% of 140,000 active;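 active = readout at or below -70, meaning at least 70% loss of cells showing the perinucleolar compartment, a nuclear body marking cancer cells; inconclusive = readout between -30 and a set limit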;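 note: plate controls were DMSO wells for no effect and camptothecin positive control wells for full effect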
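PC3M cells stably expressing PTB-GFP, 750–1000 cells/well, treated 16 h at 37 °C with compound (23 nl of library stock), in duplicate. After paraformaldehyde fixation and Hoechst stain, imaged at 20x; PNC prevalence scored by image analysis.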
Numbers without * were called inactive; ? = inconclusive; · = no result shown; [ ] = dose if it differs, or a comment. Hits are enriched below; roughly 11% of the tested compounds scored in any of these assays. Unless noted, calls come from the whole dose curve; as a rule, active = well fitted inhibition curve with a large enough effect (not every such curve was filed as active); inconclusive = small, poorly fitted or top-dose-only effect, or another doubt; inactive = no such curve, though single readings can be large or run the other way. Unless noted, % is set by controls: 0 for no effect and ±100 for the full control effect.

SMILES	ALDH1A1 block	HPGD block	PNC inhibitor
CC(=O)Nc1ccc(S(=O)(=O)Nc2ccc(S(=O)(=O)N3CCCC3)cc2)cc1	2.8µM*	2%	100
CCOc1ccc(Br)cc1S(=O)(=O)Nc1ccc(C(=O)Nc2ccc(C)cc2)cc1	16%	-8%	-2
CCCn1nc([N+](=O)[O-])c(C(C#N)c2nc3ccccc3o2)c(Cl)c1=O (stereo not given)	?	-15%	?
CCOc1ccc(OCc2cccc(C(=O)N3CCCCCC3)c2)cc1	35µM*	·	·
COC(=O)Nc1ccc(S(=O)(=O)N2CCC(C(=O)NC3CCCCC3)CC2)cc1	-8%	·	·
CCOC(=O)CN1C(=O)CN(c2ccc(C)c(C)c2)C1=O	6%	-2%	?
Cc1ccc(S(=O)(=O)NC(=O)O[C@@H]2C(=O)c3cc(Br)ccc3O[C@H]2c2ccc3c(c2)OCO3)cc1	-4%	-13%	·
COC(=O)c1sccc1NC(=O)C1CC1	6%	·	·
CCn1c2ccccc2c2cc(NC(C)=O)ccc21	0%	-8%	-21
CCn1c(SCC(=O)N/N=C/c2c[nH]c3ccccc23)nnc1-c1ccc(Cl)cc1	5%	-6%	15
Cc1cc(O)c(/C=N/Nc2ccccc2)c(=O)o1	7.9µM*	-30%	-15
CC(OC(=O)c1oc2ccccc2c1CSC1CCCCC1)C(=O)NC(N)=O (stereo not given)	2µM*	-17%	6
COc1ccc(CCN(C)C(=O)C2CCN(Cc3ccc(C)cc3)CC2)cc1OC	-11%	·	·
CC(C)c1ccc(N2C(=O)CC(Sc3nc4ccccc4o3)C2=O)cc1 (stereo not given)	0.71µM*	?	24
CCOC(=O)C1(Cc2cccc(F)c2)CCN(C(=O)c2cnc(C)cn2)CC1	3%	·	·
Cc1ccc(-n2nnnc2SCC(=O)N2CCCCC2)cc1	-1%	-4%	17
CC(C)C(NC(=O)OCc1ccccc1)C(=O)NCc1ccc(C(=O)O)cc1 (stereo not given)	11%	0%	-5
NC(=O)N/N=C/c1ccc(N2CCOCC2)s1	?	-16%	?
COCC(=O)N1CCC2(CCN(Cc3ccc(C#N)cc3)CC2)CC1	-3%	-2%	·
Cc1ccccc1C(=O)NCCc1nnc(SCC(=O)Nc2nc(-c3ccccc3)cs2)n1C	-2%	0%	68
CCc1ccc(OCC(=O)OCC(=O)c2ccc3c(c2)NC(=O)CO3)cc1	-4%	-20%	5
O=C(CN1CCSCC1)N1CCc2[nH]c3ccc(Br)cc3c2C1	15µM*	-6%	?
COCCCN1C(=O)c2[nH]nc(-c3cc(C)cc(C)c3O)c2C1c1ccc(O)c(OC)c1 (stereo not given)	-6%	·	15
COc1cccc(/C=N/NC(=O)CN(CCc2ccccc2)S(=O)(=O)c2ccc(NC(C)=O)cc2)c1	?	-10%	4
CCOc1cc(C=C2C(=O)c3ccccc3C2=O)ccc1OCC(=O)Nc1ccc(C)cc1	15µM*	·	28
SMILES	ALDH1A1 block	HPGD block	PNC inhibitor
Cc1cc(F)ccc1NC(=O)c1ccc(NS(=O)(=O)c2cc(C(C)(C)C)ccc2C)cc1	2.5µM*	-11%	-16
S=c1[nH]cc(Cc2ccccc2)s1	10µM*	20µM*	47
Cc1n(C)c2cc(Cl)ccc2[n+]1Cc1ccccc1	7%	·	·
CON1C(=O)C(=O)N(OC)C(C)(C)C1(C)C	20µM*	1%	?
CCc1ccccc1N1CC23C=CC(O2)C(C(=O)OCC(C)C)C3C1=O (stereo not given)	7%	-9%	-22
Cc1ccc(NC(=O)CN(C)C(=S)NC2CC2)cc1	5%	·	·
Cc1ccc(C(=O)N2CCCC(C(=O)c3ccc(Oc4ccccc4)cc3)C2)cn1 (stereo not given)	-10%	·	·
COc1ccc(-c2nsc(SCC(=O)Nc3ccc4c(c3)OCO4)n2)cc1	5%	-17%	2
CCCNC(=O)c1nnsc1S(=O)(=O)c1ccc(Cl)cc1	20µM*	·	·
Cc1ccc(C(=O)ONc2ccc(N=NC(=O)c3ccccc3O)cc2)cc1	?	28µM*	28
Nc1nc(SCc2ccccc2[N+](=O)[O-])c2[nH]cnc2n1	7%[13.5 µM]	-2%	·
Cn1nc(C(C)(C)C)cc1C(=O)Nc1nc2c(s1)C(=O)CC(C)(C)C2	14µM*	-11%	7
Cc1cc(C(=O)Nc2nc3c(s2)CCCC3)no1	11µM*	-18%	-107*
Cn1c(Cc2c[nH]c3ccccc23)n[nH]c1=S	-2%	-26%	-2
CC(C)(C)c1ccc(/C=C(\C#N)C(=O)NCCN2CCOCC2)cc1	-8%	·	·
CC(C)[C@H](NC(=O)c1ccco1)C(=O)OCC(=O)Nc1ccccc1OC(F)F	-5%	·	·
O=C(CCc1ccc(S(=O)(=O)N2CCOCC2)cc1)N/N=C/c1ccc(F)cc1F	-9%	·	·
Cn1nnc(NC(=S)NC(=O)c2cccs2)n1	?	?	-25
O=C(c1cc([N+](=O)[O-])ccc1Cl)N1CCN(c2ccccc2)CC1	?	-12%	29
CCOC(=O)/C(C#N)=C/C1=C(N2CCCC2)CC(C)(CC)OC1 (stereo not given)	?	-17%	10
C=CCNc1nnc(SC2CC(=O)N(c3ccc(OC)cc3)C2=O)s1 (stereo not given)	2µM*	?	-6
CCN1CCN(c2ccc(N=Cc3ccccc3O)cc2)CC1	-2%	·	·
C[C@H](CCC(=O)O)[C@H]1CC[C@]2(C)[C@@H]3C(=O)C[C@H]4C(C)(C)[C@@H](O)CC[C@]4(C)[C@H]3C(=O)C[C@@]12C	1%[13.5 µM]	-6%	·
CCN1C/C(=C/c2cccc([N+](=O)[O-])c2)C(=O)/C(=C/c2cccc([N+](=O)[O-])c2)C1	?	-2%	-123*
CCCNC(=O)c1cccc(Br)c1	-10%	·	·
SMILES	ALDH1A1 block	HPGD block	PNC inhibitor
O=C(COc1cc(F)ccc1[N+](=O)[O-])Nc1ccc(N2CCOCC2)cc1	13µM*	·	·
COC(=O)c1c(C)oc(C)c1S(=O)(=O)NCc1ccco1	-6%	·	·
COc1ccc(C(=O)/C=C2/Sc3cc4c(cc3N2C)OCO4)cc1	?	·	-6
COc1cccc(NC(=O)CC2S/C(=N\S(=O)(=O)c3ccccc3)N(c3ccccc3)C2=O)c1 (stereo not given)	20µM*	-21%	3
c1ccc(OCCN2C3=NCCN3c3ccccc32)cc1	4%	·	-90*
Cn1c(=O)[nH]c(Nc2ccc(F)cc2)c([N+](=O)[O-])c1=O	-7%	-29%	-109*
COc1ccc(OC)c(-c2csc(N(CC3CCCO3)C(=O)Cc3ccccc3)n2)c1 (stereo not given)	-1%	·	·
CC(=O)/C(=N/Nc1cccc(Cl)c1)N1CCOCC1	13µM*	-27%	?
COc1cccc(NC(=O)CSc2nc3c(oc4ccccc43)c(=O)[nH]2)c1	-7%	16µM*	-14
O=C(NCC1CCCO1)c1ccc(NS(=O)(=O)c2ccccc2)cc1 (stereo not given)	0%	·	·
COc1c(Cl)ccc(Cl)c1C(=O)O	?	-23%	·
Cn1cccc1/C=N\NC(=O)Cc1ccc(Br)c2ccccc12	1%	·	·
Cc1ccnc(NC(=O)CCC(=O)N(CC(=O)NCc2ccccc2)Cc2cccs2)c1	16µM*	·	·
N#Cc1cc(C(=O)c2cc(F)ccc2O)cn(-c2nccs2)c1=O	?	11µM*	-5
C/C(=N\NC(=O)Cc1csc(N2CCOCC2)n1)c1ccc(Cl)c(Cl)c1	1%	·	·
